High-throughput results (PubChem)
Compounds with a hit are over-represented: about 19% of the library has one in this group of screens.
IL1B secr inh: blocks inflammasome-driven IL-1 beta release. THP-1 LPS/ATP IL-1B secretion, AlphaLISA, 16 h; stronger effect = lower value. activity change, % at 57.5 µM. 4.7% of 360,000 active. AID 743279; in the data active means activity change below about -50%; inconclusive means mostly about -30% to -49%
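Secreted IL-1B measured by AlphaLISA bead assay after 16 h compound exposure of THP-1 cells; compounds (final up to 57.5 uM) added 1 h before LPS (250 ng/mL) and ATP (1.25 mM) stimulation; lower signal means less secretion.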
ELG1 repair inh: blocks ELG1-dependent DNA repair in HEK293T cells. 2.3% of 330,000 active. AID 504467. HEK293T ELG1-luciferase reporter, luminescence, 16 h; DNA damage induced by 5-fluorouridine. Potency, µM (highest dose often 46.1 µM), for the others: at the top dose activity change, negative = inhibition, actives largely listed as inhibitors; further: potency means the concentration at half of the fitted maximal effect; nearly all actives have a fitted effect of over 55% in size
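Cells (2,000 per well) received 5-fluorouridine plus test compound or DMSO and were incubated 16 hr at 37 °C, 5% CO2. Luciferase activity was read by luminescence 30 min after ONE-Glo addition; signal suppression marked inhibition of damage-induced ELG1 function.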
DT40 TDP1 CPT: growth inhibition of DT40 Tdp1-/-;hTDP1 cells with camptothecin (screen for TDP1 inhibitors); chicken DT40 Tdp1-/-;hTDP1 cells + 20 nM CPT, ATP luminescence, 48 h; Potency, µM (titrated, usually from 46.2 µM), for the others: at the highest dose activity change, negative = growth inhibition, actives largely listed as inhibitors; 12% of 420,000 active; AID 686979; further: potency means the concentration at half of the fitted maximal effect; nearly all actives have a fitted effect of over 55% in size
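Cell growth measured by CellTiter-Glo luminescence after a minimum 48 h, 37 C compound exposure with 20 nM CPT in Tdp1-knockout DT40 cells stably expressing hTDP1, seeded 400/well; qHTS titration format.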
DT40 TDP1 no CPT: qHTS for Inhibitors of human tyrosyl-DNA phosphodiesterase 1 (TDP1): qHTS in cells in absence of CPT; DT40 Tdp1-/- hTDP1 cells, no CPT, ATP luminescence, 48 h; Potency, µM (top dose mostly 46.2 µM), for inactives: at the highest dose activity change, negative = growth inhibition, usual class: inhibitors; 15% of 420,000 active; AID 686978, 2013; further: potency means the concentration at half of the fitted maximal effect; nearly all actives have a fitted effect of over 55% in size
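Seeded 400 DT40-hTDP1 cells/well (vehicle DMSO, no 20 nM CPT); pinned compounds; ≥48 hr at 37 °C; CellTiter-Glo luminescence as viability measure.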
HT1080 IDH1KD tx: toxicity to HT-1080 IDH1 knockdown cells (counter line); HT-1080 IDH1 knockdown viability, ATP luminescence, 48 h; Potency, µM (doses to about 46.1 µM), without a hit: at the top dose activity, negative = toxicity, most hits filed as cytotoxic; 2% of 360,000 active;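 further: potency means the concentration at half of the fitted maximal effect; 0% = DMSO wells and -100% = cell-free medium wells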
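CellTiter-Glo luminescence after 48 h compound exposure at 37 degrees C of IDH1-knockdown HT-1080 cells in 5% FBS RPMI. %Activity scaled between DMSO wells and cell-free media wells, with curves fitted and assigned curve classes.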
HT1080NT lethal: kills 2HG-producing HT-1080-NT fibrosarcoma cells; HT-1080-NT fibrosarcoma viability, CellTiter-Glo ATP luminescence, 48 h; Potency, µM (titrated, usually from 46.1 µM), without a hit: top-dose activity, negative = less viability, usual class: cytotoxic; 1.6% of 360,000 active;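 further: NT is the 2HG producing partner of a matched IDH1 knockdown line; potency means the concentration at half of the fitted maximal effect; 0% = DMSO-treated cells and -100% = media-only wells without cells; nearly all actives have a fitted effect of over 55% in size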
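Luminescent CellTiter-Glo readout after 48 hours of compound exposure at 37 degrees C defined viability of HT-1080-NT cells. Activity was normalized to DMSO wells and cell-free media wells; concentration-response curves were fitted and assigned curve classes.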
The depositor's hits bear a star; ? = inconclusive; . = no result given. Unless noted, the call rests on the fitted dose curve; in most records, active means well fitted curve in the direction sought with a large enough effect; inconclusive means small, poorly fitted or top-dose-only effect, or another doubt; inactive means no such curve, though single readings can be large; an effect the other way counts as inactive or inconclusive. Unless noted, on the % scale 0 is the no-effect control and ±100 the full control effect.

SMILES	IL1B secr inh	ELG1 repair inh	DT40 TDP1 CPT	DT40 TDP1 no CPT	HT1080 IDH1KD tx	HT1080NT lethal
Cn1nc(C(=O)Nc2ccccc2Cl)cc1C(=O)Nc1ccccc1Cl	-55*	.	?	?	0%	-6%
Cc1cccc(N2CC(C(=O)Nc3ccc(S(=O)(=O)N4CCCCC4)cc3)CC2=O)c1C (centres undefined)	?	-13%	?	?	-27%	-25%
Cc1oc2c(CN3CCCCC3C)c(O)ccc2c(=O)c1-c1ccc(Br)cc1 (centres undefined)	-2	-20%	0%	5%	8%	5%
COc1cc(C2C(C#N)=C(N)Oc3c2ccc2ccccc32)ccc1OCC(=O)Nc1cccc(C)c1 (centres undefined)	0	9.2µM*	?	16µM*	-21%	-10%
COc1ccccc1NC(=O)C(=O)c1cn(CC(=O)N2CCOCC2)c2ccccc12	-13	?	?	21µM*	2%	-7%
O=C(N/N=C/c1ccccc1)c1cccc2ccccc12	4	.	?	1.3µM*	-3%	-18%
CN(Cc1nc(Cc2ccccc2F)no1)Cc1cccc2ncccc12	-108*	?	?	16µM*	-30%	-28%
CCC(=O)N1CCc2cc(CNC(=O)c3ccc(F)cc3)ccc21	.	.	-29%	-24%	.	.
Cc1cc(C(=O)CN2C(=O)NC(C)(c3cc(F)ccc3F)C2=O)c(C)n1C1CC1 (centres undefined)	-23	-13%	?	16µM*	-1%	-3%
O=C(NC1CCCC1)c1cc(-c2ccccc2O)on1	-3	?	-4%	?	-8%	-2%
CC(=O)Nc1ccc(C(=O)COC(=O)c2cccs2)c(F)c1	0	?	7%	9%	-4%	2%
Cc1ccc2c(c1)C(O)(CC(=O)/C=C/C=C/c1ccccc1)C(=O)N2 (centres undefined)	-56*	0%	?	?	-6%	-8%
O=C(COC(=O)c1cc(Br)c(Br)s1)NCCC1=CCCCC1	0	12%	23µM*	21µM*	-6%	-12%
COc1cc(=O)n2c(c1C(=O)NCc1cccc(F)c1)CCN(Cc1cccnc1)CC2	.	.	-5%	-20%	.	.
CN(C)S(=O)(=O)c1cccc(NC(=O)c2ccc(Sc3nncn3C)c([N+](=O)[O-])c2)c1	-17	-6%	?	-19%	8%	0%
Cn1c(=O)c2cc(NC(=S)NC3CCCCC3)ccc2n1-c1ccccc1	-10	.	?	?	-14%	-2%
COc1ccc(-c2c[n+](CC(=O)N3c4ccccc4Sc4ccccc43)c3n2CCC3)cc1	-62*	?	2.3µM*	2.1µM*	?	?
Cc1ccccc1Nc1c(-c2cccnc2)nc2ccc(Cl)cn12	.	.	12µM*	?	.	.
COc1ccc(N2CCN(C(=O)CNC(=O)c3cccc(Br)c3)CC2)cc1	10	-18%	?	15µM*	7%	4%
COc1cccc(-c2cnc3cccnn23)c1	-7	.	?	?	-6%	-24%
CCCC(C)NC(=O)c1cc(S(=O)(=O)N2CCCCCC2)ccc1OC (centres undefined)	-12	1%	-18%	?	0%	1%
CCNc1ncc2nc(-c3ccc(OC)cc3)c(=O)n(Cc3cccs3)c2n1	.	.	?	-24%	.	.
Cc1ccc(NC(N)=S)cc1C	0	-1%	?	?	-2%	-3%
Cc1cc(=O)oc2cc(OCC(=O)N3CCC(C(N)=O)CC3)ccc12	-3	-21%	11%	2%	4%	0%
COc1ccc(-c2cn(-c3ccccc3)nc2C(=O)O)cc1OC	-5	-4%	1%	1%	0%	0%
SMILES	IL1B secr inh	ELG1 repair inh	DT40 TDP1 CPT	DT40 TDP1 no CPT	HT1080 IDH1KD tx	HT1080NT lethal
COc1cccc(/C=C/c2nc3ccccc3nc2/C=C/c2cccc(OC)c2OC)c1OC	.	.	8.9µM*	2.8µM*	.	.
COc1cc(OC)c(NC(=O)C2CCN(S(=O)(=O)c3ccc4c(c3)CC(C)N4C(C)=O)CC2)cc1Cl (centres undefined)	-1	-21%	21µM*	?	-3%	-3%
Cn1c(=O)c2c(-c3ccccc3)n3c(c2n(C)c1=O)C(c1cccc([N+](=O)[O-])c1)Nc1ccccc1-3 (centres undefined)	.	.	13µM*	?	.	.
CCOc1ccc(CCNC(=O)CCc2nnc3ccc(N4CCOCC4)nn23)cc1	?	-7%	-24%	-14%	2%	9%
CN(C)c1nc(NCc2ccccc2)nc(N/N=C/c2ccc(Cl)cc2Cl)n1	39	?	23µM*	?	-1%	13%
O=C(Nc1ccc(Cl)cc1F)C1CCCN(C2=NS(=O)(=O)c3ccccc32)C1 (centres undefined)	-9	-10%	?	-23%	-1%	-4%
CCOC(=O)c1ccc(NC(=O)c2ccco2)cc1	-10	?	-16%	-4%	-6%	-5%
COc1cccc(-c2ccc3ncnc(NCc4cccnc4)c3c2)c1	.	5.2µM*	12µM*	?	.	.
COc1cccc(Cn2cnc3c(NS(=O)(=O)c4cccc(Cl)c4Cl)c(C)c(C)cc32)c1	?	-18%	21µM*	23µM*	-27%	-1%
CC[C@@H]1CC=C[C@H]2[C@H]1C(=O)N(Cc1ccccc1)[C@H]2c1ccc(OC)c(Cl)c1	25	-5%	18µM*	13µM*	?	-28%
Cc1ccccc1NC(=O)COC(=O)CC1CCCC1	27	13%	18%	-14%	8%	18%
Cc1ccc2nc(SCC(=O)NC3CCCc4ccccc43)[nH]c2c1 (centres undefined)	6	?	21µM*	16µM*	?	?
O=C(Cn1ncn2cccc2c1=O)N1CCCCC1	25	-1%	5%	0%	17%	25%
CC(=O)NC(CCc1ccc(Cl)c(Cl)c1)c1cccc(O)c(=O)c1 (centres undefined)	139	.	23µM*	7.3µM*	?	?
COc1cc(/C=C\c2ccc(OC)cc2OC)cc(OC)c1	.	.	7.5µM*	?	.	.
COc1ccc(NC(=O)c2cc(S(=O)(=O)Nc3ccc(OC)cc3)cs2)cc1	-12	?	?	29µM*	-5%	-1%
CCCCCCCCN1C(=O)[C@H](CC(=O)N2CCSCC2)C[C@@]2(C(=O)OCC)CCCC=C12	?	.	21µM*	21µM*	?	?
CN(Cc1cccc2cnccc12)C(=O)c1cc(COc2ccc(F)cc2F)on1	?	?	?	?	-13%	4%
